High-throughput results from PubChem.
hgDAF-12 ag: H. glycines DAF-12 receptor agonists, primary screen, cell-based, luminescence, HEK293, GAL4 fusion, UAS-luciferase. AID 687014, 2013. actives 1.8% (n = 370,000). HEK293 GAL4-hgDAF12 UAS-luciferase reporter, agonist luminescence; normalized to butyrate control. activation, % at 6.8 µM. Nuclear hormone receptor DAF-12 (Heterodera glycines), GAL4 fusion;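 active = activation above a cutoff set at the mean of all screened compounds plus 3 SD, cut at about 10% in these data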;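 note: 0% = DMSO wells and 100% = sodium butyrate wells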
ssDAF-12 act: S. stercoralis DAF-12 nuclear receptor activators, primary screen, cell-based, luminescence, HEK293, GRIP1 co-expression, lit1-tk-luc; Nuclear hormone receptor DAF-12 (Strongyloides stercoralis); activation, % at 6.8 µM; HEK293 ssDAF-12/GRIP1 lit1-tk-luc reporter; % of 3 µM dafachronic acid response; actives 1% (n = 370,000);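 active = activation above the mean over all tested compounds plus 3 SD, cut at about 0.9% in these data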;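 note: 0% = DMSO-only wells and 100% = 3 µM delta7-dafachronic acid wells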
DAX1 inh-1: DAX1 (NR0B1) inhibitors, primary screen, cell-based, HEK293, Gal4-DAX1, luciferase luminescence; Nuclear receptor subfamily 0 group B member 1 (Homo sapiens), P51843; HEK293 Gal4-DAX1 luciferase reporter; inhibition, % at 6.75 µM; actives 0.99% (n = 340,000); AID 504766, 2011;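 active = inhibition above the mean over all tested compounds plus 3 SD, cut at about 4.2% in these data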;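 note: 0% = DAX1-transfected cells with DMSO and 100% = empty-vector control cells with DMSO; inhibition shows as a rise in luminescence from relieved DAX1 repression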
Target sequence (P51843 207-470 limits assumed): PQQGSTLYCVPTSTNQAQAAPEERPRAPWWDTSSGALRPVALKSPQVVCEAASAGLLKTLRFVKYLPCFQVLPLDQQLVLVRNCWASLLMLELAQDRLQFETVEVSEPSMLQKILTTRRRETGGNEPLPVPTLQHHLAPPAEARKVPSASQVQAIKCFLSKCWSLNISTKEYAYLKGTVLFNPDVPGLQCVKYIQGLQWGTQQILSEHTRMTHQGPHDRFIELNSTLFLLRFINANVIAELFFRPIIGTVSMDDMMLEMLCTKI
DAX1 inh-2: DAX1 (NR0B1) inhibitors on StAR promoter, primary screen, cell-based, luminescence, SF-1 (NR5A1), full-length DAX-1 | HEK293T StAR-luciferase reporter, SF-1/DAX-1 repression relief | inhibition, % at 6.8 µM | AID 652010, 2013 | actives 1.1% (n = 370,000);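 active = inhibition above the mean over all tested compounds plus 3 SD, cut at about 3.6% in these data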;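 note: 0% = DAX-1 cells with DMSO and 100% = cells lacking DAX-1 with DMSO; higher inhibition means more luminescence from relief of DAX-1 repression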
hcDAF12 agonist: H. contortus DAF-12 nuclear receptor activators, primary screen, cell-based, luminescence, HEK293, lit1-tk-luc reporter | actives 1.4% (n = 370,000) | AID 652067, 2013 | HEK293 hcDAF-12 lit1-tk-luc reporter; 0% DMSO, 100% Δ7-dafachronic acid | activation, % at 6.8 µM;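 active = activation above the mean of all tested compounds plus 3 SD, cut at about 5.5% in these data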;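 note: 100% = response to 3 µM Δ7-dafachronic acid high control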
DAX1 conf: DAX1 (NR0B1) inhibitors relieving SF-1 repression, confirmation, cell-based, luminescence, HEK293T, full-length DAX-1, SF-1 activated StAR promoter; shares compounds with DAX1 inh-2; HEK293T StAR-promoter luciferase reporter, SF-1/DAX-1 repression; inhibition, % at 6.8 µM; actives 87% (n = 2,400); AID 652134, 2013;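 active = inhibition above the average of every tested compound plus 3 SD, cut at about 3.8% in these data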;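 note: 0% = DAX-1 cells with DMSO and 100% = no DAX-1 control cells with DMSO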
SF1 AF2mut Luc: StAR reporter signal changes without DAX1, counter-screen for DAX1 inhibitor project, cell-based, luminescence, AF-2 mutant SF-1, transactivation. HEK293 StAR-luciferase, SF-1 AF2 mutant. shares compounds with DAX1 inh-2. inhibition, % at 6.8 µM. AID 652136, 2013. actives 78% (n = 2,400);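 active = inhibition above the mean of all tested compounds plus 3 SD, cut at about 3% in these data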;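 note: 0% = DAX-1 transfected cells with DMSO and 100% = cells without DAX-1 with DMSO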
LXR ag: LXR agonists, Gal4 luciferase reporter, confirmation, counter-screen for hcDAF-12 agonist project, cell-based, luminescence, HEK293, H. contortus campaign; shares compounds with hcDAF12 agonist; HEK293 Gal4-LXR tk-luc reporter, 24 h; normalized: DMSO 0%, positive control 100%; activation, % at 6.8 µM; 3,400 tested, under 10 active;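 active = mean percent activation of the reporter above a cutoff set as the average over tested compounds plus their standard deviation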
hcDAF12 ag: H. contortus DAF-12 receptor agonists, confirmation, cell-based, luminescence, HEK293, lit1-tk-luc, triplicate. actives 61% (n = 3,400). activation, % at 6.8 µM. AID 743032, 2013. HEK293 hcDAF-12 lit1-tk-luc reporter; % of Δ7-dafachronic acid response. shares compounds with hcDAF12 agonist;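 active = mean activation across triplicate tests above the threshold derived from the earlier primary screen, cut at about 5.5% in these data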;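 note: 0% = DMSO only wells and 100% = 3 µM Δ7-dafachronic acid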
hgDAF12 ag: H. glycines DAF-12 receptor agonists, confirmation, cell-based, luminescence, HEK293, GAL4-LBD fusion | shares compounds with hgDAF-12 ag | HEK293 GAL4-hgDAF12 luciferase reporter, agonist mode; percent of butyrate response | activation, % at 6.8 µM | actives 80% (n = 3,300) | AID 743050, 2013;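 active = mean activation over triplicate wells above the hit cutoff derived from the earlier primary screen, cut at about 11% in these data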;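 note: 0% = DMSO low control and 100% = 2 mM sodium butyrate high control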
LXRb DAF12 ctr: LXR agonists, Gal4 luciferase reporter, confirmation, counter-screen for hgDAF-12 agonist project, cell-based, luminescence, HEK293, H. glycines campaign; shares compounds with hgDAF-12 ag; 24 h; activation, % at 6.8 µM; 3,300 tested, under 10 active;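 active = mean activation of the triplicate above a set limit carried over from the primary screen, none filed active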
An asterisk follows results filed as active; x = no result shown. A selection: hits, their analogues and other compounds. The true share with any hit is near 4.1%.

SMILES | hgDAF-12 ag | ssDAF-12 act | DAX1 inh-1 | DAX1 inh-2 | hcDAF12 agonist | DAX1 conf | SF1 AF2mut Luc | hgDAF12 ag | LXRb DAF12 ctr | others
COc1cc2c(cc1OC)C(c1cc3cccc(C)c3[nH]c1=O)N(C(=O)c1ccco1)CC2 (stereo unspecified) | 1 | 0 | 0 | 0 | -3 | x | x | x | x
CCc1ccc(-c2ccc(SCC(=O)Nc3nnc(C)s3)nn2)cc1 | 21* | 0 | 0 | 6.0* | 7.6* | 10* | 7.8* | 16* | 1 | LXR ag=1;hcDAF12 ag=6.0*
O=C1CCC(C(=O)N2CCSCC2)CN1Cc1cccc(C(F)(F)F)c1 (stereo unspecified) | 0 | -1 | 0 | -1 | -2 | x | x | x | x
CCOC(=O)N1CCN(C(=O)C2CCC(=O)N(Cc3cccc(C(F)(F)F)c3)C2)CC1 (stereo unspecified) | 1 | -1 | 1 | -1 | -1 | x | x | x | x
N/C(=N\OC(=O)c1ccc2ccccc2c1)c1ccncc1 | 17* | 1.1* | 5.2* | 5.2* | 7.1* | 10* | 6.2* | 14* | 1 | LXR ag=1;hcDAF12 ag=4
C/C(=N\Nc1ccc(C#N)cc1[N+](=O)[O-])c1ccc(O)cc1 | 0 | -1 | 1 | 1 | 1 | x | x | x | x
Cc1cnc(NC(=O)c2cc3ccccc3o2)s1 | 19* | 1.9* | 6.4* | 7.3* | 10* | 17* | 8.9* | 15* | 1 | LXR ag=1;hcDAF12 ag=14*
Cc1ccc(NC(=S)c2nc3ccccc3[nH]2)c(C)c1 | 24* | 1.6* | 1 | 5.1* | 6.8* | 17* | 8.1* | 19* | 1 | LXR ag=2;hcDAF12 ag=13*
CC(Nc1nc(-c2cccc(Br)c2)cs1)c1nc2cc(Cl)c(N3CCCCC3)cc2n1CCOCCO (stereo unspecified) | -1 | -1 | 0 | -1 | -1 | x | x | x | x
Cc1nc2sc(-c3ccccc3)cc2c(=O)n1N | 17* | 0 | -2 | 4.7* | 6.7* | 4.6* | 1 | 5 | 1 | LXR ag=1;hcDAF12 ag=4
